Here are results for 21 molecules from PubChem BioAssay (Tox21).

Values joined by “and” are separate entries in the source; they are usually repeats but may differ in a detail not shown here. Identical values can stand only once. Results filed as inconclusive are left out. Where a call stands in place of a potency, no number is given. Some compounds were tested as several samples or in several runs, with calls that do not always agree. Active and inactive are the calls of the source. Calls come from the whole dose curve; as a rule, active = well fitted inhibition curve with a large enough effect in the repeat runs; inconclusive = weak or mixed curves; inactive = no such curve, though single readings can be large or run the other way.
Potency is the fitted concentration of half-maximal effect.

Cytochrome P450 2C9 (Homo sapiens), sequence (P11712 whole entry, looked up): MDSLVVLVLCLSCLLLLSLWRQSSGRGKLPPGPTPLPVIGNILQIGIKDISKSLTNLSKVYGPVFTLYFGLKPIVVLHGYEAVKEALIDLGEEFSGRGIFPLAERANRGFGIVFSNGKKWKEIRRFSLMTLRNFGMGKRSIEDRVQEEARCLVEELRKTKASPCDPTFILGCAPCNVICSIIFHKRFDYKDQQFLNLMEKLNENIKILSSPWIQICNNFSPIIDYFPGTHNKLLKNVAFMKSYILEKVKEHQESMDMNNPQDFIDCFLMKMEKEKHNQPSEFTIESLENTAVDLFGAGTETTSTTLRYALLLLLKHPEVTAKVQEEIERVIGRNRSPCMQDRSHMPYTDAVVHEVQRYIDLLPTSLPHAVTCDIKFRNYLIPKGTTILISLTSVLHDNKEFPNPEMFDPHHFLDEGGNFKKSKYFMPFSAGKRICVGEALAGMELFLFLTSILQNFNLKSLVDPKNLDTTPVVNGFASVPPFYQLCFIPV
Cytochrome P450 2C19 (Homo sapiens), sequence (P33261 whole entry, looked up): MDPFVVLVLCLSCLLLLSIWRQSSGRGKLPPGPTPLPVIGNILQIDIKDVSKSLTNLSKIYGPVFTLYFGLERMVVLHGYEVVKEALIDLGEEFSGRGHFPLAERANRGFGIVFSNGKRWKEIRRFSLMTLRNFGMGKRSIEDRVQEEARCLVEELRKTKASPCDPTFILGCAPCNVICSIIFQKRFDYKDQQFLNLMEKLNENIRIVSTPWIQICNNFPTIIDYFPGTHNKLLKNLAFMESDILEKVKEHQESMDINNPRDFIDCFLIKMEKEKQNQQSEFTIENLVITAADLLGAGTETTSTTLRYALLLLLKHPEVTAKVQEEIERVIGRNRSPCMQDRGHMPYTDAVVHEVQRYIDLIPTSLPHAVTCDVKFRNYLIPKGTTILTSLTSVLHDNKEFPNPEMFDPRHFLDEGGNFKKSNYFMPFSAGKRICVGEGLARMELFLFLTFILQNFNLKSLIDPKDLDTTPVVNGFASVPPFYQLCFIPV

The first experiment addresses Cytochrome P450 2C19 (Homo sapiens) (UniProt P33261). Description: Cytochrome P450 Family 2 Subfamily C Member 19 (CYP2C19) small molecule antagonists: luciferase reporter qHTS assay (AID 1671197). Note: nearly all actives have a fitted effect of over 65% in size. Conditions: P450-Glo CYP2C19 enzyme, luciferin luminescence, 1 h; series mostly up to 115 µM. The essentials: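 First, compounds are pinned into enzyme-substrate mix and held 10 min at room temperature. Second, NADPH regeneration solution is added and plates incubate 1 h at 37C. Third, detection reagent is added and luminescence read after 20 min.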
(In general: In a reporter assay the amount or activity of a reporter protein is the signal.)
With `COc1cc(O)c(C(=O)c2ccccc2)cc1S(=O)(=O)O`, the Potency was 78.8 µM (active) and inactive. Same read-out and setting: in the case of `CC(=O)/C=C/C1=C(C)CCCC1(C)C` it was 40.7 µM (active) and 39.9 µM (active) and 71 µM (active); in that of `CC(=O)c1ccc(S(=O)(=O)NC(=O)NC2CCCCC2)cc1`, “inactive”. For `CCOCCO`, the Potency entry is “inactive”. The same measure, in the same setting: in the case of `CC1(C)O[C@@H]2[C@@H](CO[C@@]3(COS(N)(=O)=O)OC(C)(C)O[C@@H]23)O1` it was 4.9 µM (active). On the same count and under the same terms, in the case of `NC(=O)c1ccc([N+](=O)[O-])cc1Cl` it was “inactive”; in that of `CC(C)Cc1ccc(C(C)C(=O)O)cc1` (stereo not drawn), “inactive”; in that of `CC(C)(C)NCC(O)c1ccc(O)c(CO)c1` (stereo not drawn), “inactive”. For `COCCOCCOC`, the Potency entry is “inactive”.

With `Cc1cccc2ccccc12`, the Potency result is “inactive and 71 µM (active)”. Still for that read-out and setting: in the case of `COc1ccc(O)cc1` it was 34.3 µM (active) and inactive; in that of `COC(=O)c1ccc(C=O)cc1`, 71 µM (active) and inactive; in that of `CCCCOC(=O)CCCCCCCCC(=O)OCCCC`, “inactive”. The same measure, in the same setting: in the case of `C=C(C)OC(C)=O` it was “inactive”; in that of `CN/C(=C\[N+](=O)[O-])NCCSCc1ccc(CN(C)C)o1`, “inactive”; in that of `CN(C)C=O`, “inactive”. As to `C#C[C@]1(O)CC[C@H]2[C@@H]3CCC4=CC(=O)CC[C@@H]4[C@H]3CC[C@@]21CC`, the Potency was 2.83 µM (active) and 5.64 µM (active) and 2.45 µM (active).

With `NC(=O)OCC(COC(N)=O)c1ccccc1`, the Potency entry is “inactive and 34.7 µM (active)”.

In the case of `Cc1cccc(C)c1O`, the Potency was 72.1 µM (active) and inactive. The same measure, in the same setting: in the case of `CC(C)(C)CC(C)(C)c1ccc(O)c(-n2nc3ccccc3n2)c1` it was 36.1 µM (active) and 20 µM (active); in that of `O=C(O)CN(CC(=O)O)CC(=O)O`, 36.1 µM (active) and inactive.

For the next experiment, the target named is Cytochrome P450 2C9 (Homo sapiens) (UniProt P11712). Kind of experiment: Cytochrome P450 Family 2 Subfamily C Member 9 (CYP2C9) small molecule antagonists: luciferase reporter qHTS assay (AID 1671198). Note: nearly all actives have a fitted effect of over 50% in size. Conditions: P450-Glo CYP2C9 enzyme assay, luciferin luminescence; series mostly up to 115 µM. The essentials:
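P450-Glo proluciferin substrate with CYP2C9 enzyme; 10 min RT preincubation, then NADPH regeneration 1 h at 37C; luciferin detection reagent 20 min RT, luminescence in relative luminescence units.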
Consider `COc1cc(O)c(C(=O)c2ccccc2)cc1S(=O)(=O)O`, for which the Potency entry is “inactive”. As for `CC(=O)c1ccc(S(=O)(=O)NC(=O)NC2CCCCC2)cc1`, the Potency was 31.6 µM (active) and 31.7 µM (active) and 17.4 µM (active). Same read-out and setting: in the case of `CCOCCO` it was “inactive”; in that of `CC1(C)O[C@@H]2[C@@H](CO[C@@]3(COS(N)(=O)=O)OC(C)(C)O[C@@H]23)O1`, “inactive”. The same measure, in the same setting: in the case of `NC(=O)c1ccc([N+](=O)[O-])cc1Cl` it was 71 µM (active) and inactive. For the molecule `CC(C)(C)NCC(O)c1ccc(O)c(CO)c1` (stereo not drawn), the Potency entry was “inactive”.

Consider `COCCOCCOC`, for which the Potency result was “inactive”. The same measure, in the same setting: in the case of `Cc1cccc2ccccc12` it was “inactive”; in that of `COc1ccc(O)cc1`, “inactive”; in that of `COC(=O)c1ccc(C=O)cc1`, “inactive”. On to `CCCCOC(=O)CCCCCCCCC(=O)OCCCC`, for which the Potency is 28.3 µM (active).

Turning to `C=C(C)OC(C)=O`, the Potency result was “inactive”.

With `CN/C(=C\[N+](=O)[O-])NCCSCc1ccc(CN(C)C)o1`, the Potency result was “inactive”.

Regarding `CN(C)C=O`, the Potency entry was “inactive”. On the same count and under the same terms, in the case of `NC(=O)OCC(COC(N)=O)c1ccccc1` it was “inactive”; in that of `CC(C)(C)CC(C)(C)c1ccc(O)c(-n2nc3ccccc3n2)c1`, 20.3 µM (active) and 10 µM (active) and 12.3 µM (active); in that of `O=C(O)CN(CC(=O)O)CC(=O)O`, “inactive”.
